The values that follow come from PubChem BioAssay AID1628 (Sanford-Burnham Center for Chemical Genomics, 2009).

The campaign covered roughly 190,000 compounds. About 930 (0.49%) were called active.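 Rule for the calls: active = z-score of insulin promoter reporter brightness in nuclei below -3 at 5 µM, with at least 500 cells counted; inconclusive = wells with under 500 cells, flagged as toxic or sparse; inactive = the rest.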 Some of the results follow. Results with a measured potency or affinity are listed apart.

A short description of the assay: decrease of insulin promoter-GFP reporter – imaging, high-content screening, mouse beta cells (AID 1628). The conditions noted are these: MIN6 insulin promoter GFP reporter, at 5 µM, stronger effect = lower value.
With `COc1ccc(C2C=C(c3cccs3)Nc3nc(CCCO)nn32)cc1` (configuration not stated), the z-score was 5.85 (inactive).

Take `COC(=O)c1ccc(NC(=O)CSc2nc3cccnc3n2C)cc1`: the z-score is -4.12 (active).

In the case of `CCN(CC)c1ccc2cc(-c3nnc(-c4ccncc4)o3)c(=O)oc2c1`, the z-score was 4.43 (inactive). In the case of `CCCN1C(=O)S/C(=C/c2ccc(N3CCOCC3)o2)C1=O` it was 14.8 (inactive); in that of `Cc1ccccc1OCC(=O)OC1CCN(C)CC1`, 8.59 (inactive); in that of `COc1ccc(-c2[nH]ncc2CN(C)Cc2ccccn2)c(OC)c1`, -4.89 (active). In the case of `CN1CC=C2C(C#N)=C(N)C(C#N)(C#N)C(Cc3ccccc3)C2C1` (configuration not stated) it was 3.5 (inactive); in that of `CC(C)N=c1scc(-c2ccco2)n1/N=C/c1ccc(O)c(O)c1`, -5.1 (active). The figure for `Nc1c(C(=O)NCCc2ccccc2)sc2nc(N3CCOCC3)c3c(c12)CCCC3` is -3.11 (active); for `CCN(CC)S(=O)(=O)c1cccc(-c2nnc(SCCCC(=O)c3ccc(F)cc3)o2)c1` it is -4.17 (active); for `Cc1nc2c(oc3ccccc32)c(=O)o1` it is 4.23 (inactive). Turning to `CC(C)NC(=O)N1CCN(c2ccncc2S(=O)(=O)N2CCOCC2)CC1`, the z-score was 5.83 (inactive). In the case of `CCOC(=O)c1nnn(-c2nonc2N)c1-c1ccc(OC)cc1` it was -5.06 (active); in that of `COC(=O)c1ccc(OCCn2cnc3ccccc3c2=O)cc1`, 0.57 (inactive). The figure for `CC(=O)NCCN=C(C)c1sc2ccccc2c1O` is -3.06 (active); for `CC1CCc2cc(F)ccc2N1C(=O)c1ccc2c(c1)OCO2` (configuration not stated) it is -4.9 (active).

As to `Nc1ncnc2c1ncn2CCOc1ccccc1`, the z-score is -4.5 (active). The figure for `O=C(Nn1c(-c2ccccc2)nc2ccccc2c1=O)c1ccco1` is -0.06 (inactive); for `COC(=O)CN(C(=O)CSc1nnc(-c2cccc(OC)c2)o1)c1ccc(OC)cc1` it is -0.85 (inactive); for `O=C(O)CC12CSc3[nH]c(=O)sc3C1c1ccccc1OC2=O` (configuration not stated) it is 3.25 (inactive). Turning to `O=C(NC(Nc1nc2ccc([N+](=O)[O-])cc2s1)(C(F)(F)F)C(F)(F)F)c1cccnc1`, the z-score was -3.96 (active). The figure for `Cc1cccc2sc(NC(=O)C3CCCN(S(=O)(=O)c4cccc5nonc45)C3)nc12` (configuration not stated) is 6.61 (inactive); for `Cn1c(CNc2nc3ccccc3n2C)nc2ccccc21` it is 1.15 (inactive); for `CC(=O)c1cccc(NC(=O)c2c(F)c(F)c(F)c(F)c2F)c1` it is 0.06 (inactive). In the case of `O=C(O)CCCC(=O)Nc1c(F)c(F)c(F)c(F)c1F` it was 0.09 (inactive); in that of `O=C(C1CCC1)N1CCc2cc(S(=O)(=O)NCc3cccnc3)ccc21`, -3.56 (active); in that of `CC(/C=N/NC(=O)c1ccncc1)=C\c1ccc(C(C)C)cc1`, 3.19 (inactive). The figure for `COc1ccc2cc3cc(C(=O)NCc4ccccn4)oc3nc2c1` is 3.32 (inactive).

As for `CCC(=O)N1c2ccccc2C(N(C(C)=O)c2ccccc2)CC1C` (configuration not stated), the z-score was 0.92 (inactive).

Regarding `NC(=O)c1sc2nccc(Nc3ccccc3)c2c1N`, the z-score was -3.42 (active). In the case of `Cc1ccc(C(=O)COC(=O)CNC(=O)c2ccc(N3C(=O)c4ccccc4C3=O)cc2)cc1C` it was -3.38 (active); in that of `CCC(=O)NC(Nc1ncc(C)s1)(C(=O)OC)C(F)(F)F` (configuration not stated), 0.55 (inactive); in that of `CCn1cc(C(=O)O)c(=O)c2cc(F)c(N3CCN(C)CC3)cc21`, -0.61 (inactive). In the case of `CCOc1ccc(-c2nnn(CC(=O)c3ccc4c(c3)OCCO4)n2)cc1` it was -0.23 (inactive); in that of `O=C(Nc1nc(-c2cccs2)cs1)c1ccc(Cl)s1`, -3.6 (active); in that of `CN1/C(=C/C=C(C#N)C#N)C=Cc2ccccc21`, 5.52 (inactive). For the molecule `Nc1nc(N2CCN(C(=O)c3ccco3)CC2)nc2ccc(Br)cc12`, the z-score was -3.6 (active). The figure for `Cc1ccc(NS(=O)(=O)c2cc([N+](=O)[O-])ccc2N/N=C/c2sc(N3CCOCC3)nc2-c2ccccc2)c(C)c1` is 11 (inactive). Turning to `CCCCNC(=O)/C(C#N)=c1\s/c(=C\c2ccccc2OC(F)F)c(=O)n1CCCOC`, the z-score was 4.53 (inactive).

Regarding `CCCCN1C(=O)/C(=C/C=C2/CC(C)(C)CN2C)SC1=S`, the z-score was 16.2 (inactive). As for `Cc1ccc(-c2nnc(N3CCN(C(=O)c4ccco4)CC3)c3ccccc23)cc1`, the z-score was -4.39 (active). The figure for `CCOC(=O)C1C(=O)C=C(/C=C/c2ccc(N(C)C)cc2)CC1c1ccccc1` (configuration not stated) is 9.81 (inactive); for `C=CCn1c(SCc2c(C)noc2C)nc2sc3c(c2c1=O)CCCCC3` it is -4.19 (active). As to `CN(C)C=Nc1ccc2nn(-c3ccccc3)nc2c1`, the z-score was 3.14 (inactive). On to `Cc1c(NC(=O)CN2CCN(c3ccc([N+](=O)[O-])cc3)CC2)c(=O)n(-c2ccccc2)n1C`, for which the z-score was -3.45 (active). In the case of `CC1CCC(C(C)C)C(OC(=O)C[n+]2cc(-c3ccc(Cl)cc3)n3c2CCCCC3)C1` (configuration not stated) it was -4.3 (active). For the molecule `COc1ccc(C(=O)/C=C/c2ccccc2)c(O)c1`, the z-score was -0.73 (inactive). As to `CS(=O)(=O)ON=C1CCN(S(=O)(=O)c2ccccc2)CC1`, the z-score is 3.51 (inactive). In the case of `O=C(NCc1ccccn1)c1ccc(Cn2cc(Br)cn2)o1` it was -3.96 (active). The figure for `COc1ccc2c(C)cc(SCC(=O)N(C)C3CCS(=O)(=O)C3)nc2c1` (configuration not stated) is 4.13 (inactive); for `O=C(O)CCCCCN1C(=O)/C(=C\c2ccc(-c3ccc(Cl)cc3)o2)SC1=S` it is 4.23 (inactive); for `COCCNC(=O)c1onc(CSc2cccc(C)c2)c1C(=O)O` it is 3.82 (inactive). In the case of `O=C(CCl)Nc1cccc2ncccc12`, the z-score was 4.01 (inactive). In the case of `CCOc1ccc(N2C(N)=NC(N)=NC2(C)C)cc1` it was -4.31 (active); in that of `CCOC(=O)c1sc(=S)n(-c2ccccc2)c1N(C(C)=O)C(C)=O`, 1.57 (inactive). For `N#C/C(=C\C1=C(N2CCOCC2)C(=C\c2ccc(Cl)cc2)/CC1)C(=O)Nc1ccccc1F`, the z-score was 3.27 (inactive).

`OCCC1CN(Cc2cccn2-c2ncccn2)CCN1CCc1ccccc1` (configuration not stated): the z-score is -3.43 (active). In the case of `Oc1ccc(/C=N/Nc2nc(-c3ccccc3F)nc3ccccc23)c(O)c1` it was 3.69 (inactive). The figure for `COC(=O)c1cccc(N2C(=O)c3cccnc3C2=O)c1` is 0.1 (inactive); for `CC(=O)N1CCN(Cc2nc3cc(NC(=O)c4ccccc4)ccc3n2C)CC1` it is 3.37 (inactive). In the case of `CN(C)c1nc(N)nc(/C(C#N)=C/C2CC3C=CC2C3)n1` (configuration not stated) it was 3.05 (inactive); in that of `COCCCn1cc(C(=O)c2cc(Br)ccc2O)cc(C#N)c1=O`, 2.45 (inactive).
